Source: PubChem BioAssay
Unmarked numbers belong to inactive results.

System: not listed separately
Assay: MM1S myeloma cell viability, profiling panel, resazurin fluorescence, basal, 24 h, PK04 Diversity Set (AID 1174);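 note: MM1S multiple myeloma cell line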
Settings: higher = more signal, called active from +8 up or from −8 down
Note: test concentration not given here.

Row | Compound | z-score
1 | Cc1ccc(S[C@]2(C(=O)NCCCN(C)C)CC(=O)N(C3Cc4ccccc4C3)[C@@H]2c2ccc(CO)cc2I)cc1 | -2.99
2 | COc1ccc(C#Cc2ccc3c(c2)[C@]2(C(=O)N3)[C@H](C(=O)O)[C@H]3C(=O)O[C@H](c4ccccc4)[C@H](c4ccccc4)N3[C@@H]2c2ccccc2OCCO)cc1 | -2.53
3 | COc1ccc(CCNC(=O)[C@@H]2c3ccccc3C(=O)N(Cc3ccccc3OC)[C@H]2c2ccc(CO)cc2)cc1 | -0.0684
4 | C=CCC(OC(C)=O)[C@@H]1[C@@H](N(Cc2cccc3ccccc23)C(=O)Cc2ccc(OC)cc2)c2cc(OCCCO)ccc2N1C(=O)Cc1ccc2ccccc2c1 (stereo partly specified) | 0.504
5 | CC(C)(C)OC(=O)CC[C@@]1(C(=O)NCCN2CCOCC2)N=C(c2ccc(OCCCO)cc2)O[C@@H]1c1ccccc1CN=[N+]=[N-] | -0.743
6 | CC(C)NC(=O)[C@@]1(C)c2ccccc2C(=O)N(Cc2ccccc2)[C@H]1c1ccc(CO)cc1 | 0.782
7 | CN(C)c1ccc(C(O)C2C=CC3C(=O)N(Cc4ccccc4)C(=O)C3N2n2cnnc2)cc1 (stereo unspecified) | -0.253
8 | COc1ccc(C(=O)Nc2ccc(CN3C(=O)[C@@]4(O[C@@H](CCn5cc(CCO)nn5)[C@H]([Si](C)(C)c5ccc(OC)cc5)[C@H]4C)c4ccccc43)cc2)cc1 | -4.02
9 | CC(C)C[C@H]1NC(=O)C([C@@H](C)OCc2ccccc2)NC(=O)[C@@]23C(=O)N[C@@H](Cc4ccccc4)C2[C@H](C)[C@@]2(C)O[C@H]2C3/C=C/C/C=C\CNC1=O (stereo partly specified) | -0.521
10 | COc1ccc([Si](C)(C)[C@@H]2[C@@H](CC(=O)N3CCC[C@H]3CO)O[C@]3(C(=O)N(Cc4cccc(N5CCCCC5=O)c4)c4ccccc43)[C@H]2C)cc1 | -2
11 | CO[C@H]1O[C@H](CO)[C@@H](OC(=O)Nc2ccccc2-c2ccccc2)[C@H](OC(=O)Nc2ccccc2)[C@H]1OC(=O)Nc1ccccc1 | -3.07
12 | CCCCC(O)C1C=CC2C(=O)N(c3ccccc3)C(=O)C2N1Nc1ccc([N+](=O)[O-])cc1 (stereo unspecified) | 0.519
13 | C=CCNC(=O)[C@@H]1[C@H]2C(=O)O[C@H](c3ccccc3)[C@H](c3ccccc3)N2[C@H](c2ccc(OCCO)cc2)[C@@]12C(=O)Nc1ccc(C#CC3(O)CCCCCC3)cc12 | -2.37
14 | CN1C(=O)C2C(C1=O)C1C=C(c3ccc(CO)cc3)C2C(C2CC2)N1C (stereo unspecified) | -0.485
15 | COC(=O)[C@@]1(Cc2ccc(F)cc2)[C@H]2c3cc(C(=O)N4CCCC4)n(Cc4ccccn4)c3C[C@H]2CN1C(=O)c1ccccc1 | -2.15
16 | NC(=O)N1C(=O)C2C(C1=O)C1C=C(CCCO)C2C(c2ccc(CN3CCCC3)cc2)N1Cc1cc2c(cc1Br)OCO2 (stereo unspecified) | -1.29
17 | CCCCN1CC=CC23O[C@@H]4/C=C\CCCOC(=O)C4[C@H]2C(=O)N(C(CO)C(C)C)[C@@H]3C1=O (stereo partly specified) | -0.289
18 | O=C1O[C@H](c2ccccc2)[C@H](c2ccccc2)N2[C@H]1[C@@H](C(=O)N1CCN(c3ncccn3)CC1)[C@]1(C(=O)Nc3ccc(C#CCCO)cc31)[C@H]2c1ccc(O)cc1 | 0.34
19 | O=C1NC(=O)C2C1C=CC(C(O)c1ccc([N+](=O)[O-])cc1)N2Nc1ccccn1 (stereo unspecified) | -0.76
20 | O=C1C2C=CC(C(O)c3ccc([N+](=O)[O-])cc3)N(Nc3ccccc3F)C2C(=O)N1c1ccccc1 (stereo unspecified) | -0.348
21 | COc1ccc([Si](C)(C)[C@@H]2[C@@H](CC(=O)N(CCO)Cc3ccccc3)O[C@]3(C(=O)N(Cc4ccc(I)cc4)c4ccccc43)[C@H]2C)cc1 | -2.27
22 | CN1C(=O)C2C(C1=O)C1C=C(CCCO)C2C(C2CC2)N1Cc1cccc(OC(F)(F)F)c1 (stereo unspecified) | -0.551
23 | CCOC(=O)C[C@H]1[C@H](OC(=O)c2cc3ccccc3oc2=O)[C@@H](NC(=O)CC(C)C)c2cc(OCCCO)ccc2N1C(=O)Cc1ccc(OC)cc1 | -0.233
24 | NC(=O)N1C(=O)C2C(C1=O)C1C=C(CCCO)C2C(C2CC2)N1Cc1sc2ccccc2c1Cl (stereo unspecified) | 0.691
25 | COCCn1c(C(=O)N(C)C)cc2c1C[C@H]1CN(C(=O)c3ccccc3)[C@@](Cc3ccc(OC)cc3)(C(=O)OC)[C@@H]21 | -1.43

Biological target: Dihydroorotate dehydrogenase (quinone), mitochondrial (Plasmodium falciparum (isolate 3D7)) (UniProt Q08210)
Sequence (Q08210 whole entry, looked up): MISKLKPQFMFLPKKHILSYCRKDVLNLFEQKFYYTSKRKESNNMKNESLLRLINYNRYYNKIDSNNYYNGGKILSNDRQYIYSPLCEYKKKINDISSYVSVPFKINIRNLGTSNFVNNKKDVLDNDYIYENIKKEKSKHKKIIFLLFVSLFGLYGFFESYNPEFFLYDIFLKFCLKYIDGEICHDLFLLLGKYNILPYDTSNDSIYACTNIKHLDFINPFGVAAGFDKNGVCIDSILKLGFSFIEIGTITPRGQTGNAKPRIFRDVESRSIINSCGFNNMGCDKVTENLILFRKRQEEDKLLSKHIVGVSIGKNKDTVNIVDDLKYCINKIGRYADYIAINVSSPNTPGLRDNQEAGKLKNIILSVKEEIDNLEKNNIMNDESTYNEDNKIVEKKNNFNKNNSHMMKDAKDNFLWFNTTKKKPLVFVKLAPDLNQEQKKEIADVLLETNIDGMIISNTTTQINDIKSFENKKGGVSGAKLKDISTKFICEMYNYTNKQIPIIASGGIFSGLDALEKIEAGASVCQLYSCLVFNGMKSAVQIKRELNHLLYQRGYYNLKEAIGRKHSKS
Assay: PfDHODH enzyme inhibitors, primary screen, biochemical, C-terminal His tag, absorbance 600 nm (AID 1175);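 note: recombinant parasite enzyme with a five histidine tag at its C terminus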
Settings: DCIP absorbance 600 nm, higher = more signal, called active from +8 up or from −8 down

Row | Compound | composite z-score
26 | CCCNC(=O)[C@@]1(Sc2ccc(C)cc2)CC(=O)N(Cc2ccccc2Cl)[C@@H]1c1ccc(CO)cc1I | -0.139
27 | C=CCN1Cc2ccccc2[C@H]2OC(c3ccc(OCCCO)cc3)=N[C@@]2(CCS(=O)(=O)c2ccccc2)C1=O | 0.2
28 | [N-]=[N+]=Nc1ccccc1C[C@]1(C(=O)N2CCOCC2)N=C(c2ccc(OCCCO)cc2)O[C@H]1c1ccccc1N=[N+]=[N-] | -0.481
29 | C[C@]1(C(=O)O)c2ccccc2C(=O)N(Cc2cc(F)cc(C(F)(F)F)c2)[C@H]1c1ccc(CO)cc1 | -0.215
30 | CC(C)c1nc2cc(Br)ccc2c(=O)o1 | 0.374
31 | CN(C)CCCC[C@@H]1NC(=O)[C@H]2C[C@@H](C(=O)O)[C@@H](c3ccc(O)cc3)N2C1=O | -0.676
32 | CN1C(=O)C2C(C3CC3)C=C3CN(Cc4cccc(Cl)c4)[C@@H]([C@@H](O)Cc4ccccc4)C3C2C1=O (stereo partly specified) | -0.0831
33 | C=CCC(OC(C)=O)[C@@H]1[C@@H](N(Cc2ccc(-c3cccc(C(F)(F)F)c3)o2)C(=O)c2ccc(-c3ccccc3)cc2)c2cc(OCCCO)ccc2N1C(=O)c1ccc2ccccc2c1 (stereo partly specified) | -0.0636
34 | CCCCC(O)C1C=CC2C(=O)N(c3ccccc3)C(=O)C2N1Nc1ccc(C#N)cc1 (stereo unspecified) | 0.318
35 | NC(=O)N1C(=O)C2C(C1=O)C1C=C(CCCO)C2C(c2ccc(CN3CCCC3)cc2)N1Cc1sc2ccccc2c1Cl (stereo unspecified) | 0.574
36 | CC(C)=CCCC(C)=CC(O)C1C=CC2C(=O)NC(=O)C2N1Nc1ccccn1 (stereo unspecified) | 0.242
37 | Cc1ccc(S[C@]2(C(=O)NCCCN(C)C)CC(=O)N(C3Cc4ccccc4C3)[C@@H]2c2ccc(CO)cc2I)cc1 | 0.505
38 | COc1ccc(C#Cc2ccc3c(c2)[C@]2(C(=O)N3)[C@H](C(=O)O)[C@H]3C(=O)O[C@H](c4ccccc4)[C@H](c4ccccc4)N3[C@@H]2c2ccccc2OCCO)cc1 | -3.86
39 | COc1ccc(CCNC(=O)[C@@H]2c3ccccc3C(=O)N(Cc3ccccc3OC)[C@H]2c2ccc(CO)cc2)cc1 | 1.14
40 | C=CCC(OC(C)=O)[C@@H]1[C@@H](N(Cc2cccc3ccccc23)C(=O)Cc2ccc(OC)cc2)c2cc(OCCCO)ccc2N1C(=O)Cc1ccc2ccccc2c1 (stereo partly specified) | -0.717
41 | CC(C)(C)OC(=O)CC[C@@]1(C(=O)NCCN2CCOCC2)N=C(c2ccc(OCCCO)cc2)O[C@@H]1c1ccccc1CN=[N+]=[N-] | -0.918

Row | Compound | composite z-score
42 | CC(C)NC(=O)[C@@]1(C)c2ccccc2C(=O)N(Cc2ccccc2)[C@H]1c1ccc(CO)cc1 | -1.48
43 | CN(C)c1ccc(C(O)C2C=CC3C(=O)N(Cc4ccccc4)C(=O)C3N2n2cnnc2)cc1 (stereo unspecified) | -0.536
44 | COc1ccc(C(=O)Nc2ccc(CN3C(=O)[C@@]4(O[C@@H](CCn5cc(CCO)nn5)[C@H]([Si](C)(C)c5ccc(OC)cc5)[C@H]4C)c4ccccc43)cc2)cc1 | 0.483
45 | CC(C)C[C@H]1NC(=O)C([C@@H](C)OCc2ccccc2)NC(=O)[C@@]23C(=O)N[C@@H](Cc4ccccc4)C2[C@H](C)[C@@]2(C)O[C@H]2C3/C=C/C/C=C\CNC1=O (stereo partly specified) | -0.116
46 | COc1ccc([Si](C)(C)[C@@H]2[C@@H](CC(=O)N3CCC[C@H]3CO)O[C@]3(C(=O)N(Cc4cccc(N5CCCCC5=O)c4)c4ccccc43)[C@H]2C)cc1 | -0.877
47 | CO[C@H]1O[C@H](CO)[C@@H](OC(=O)Nc2ccccc2-c2ccccc2)[C@H](OC(=O)Nc2ccccc2)[C@H]1OC(=O)Nc1ccccc1 | -0.0626
48 | CCCCC(O)C1C=CC2C(=O)N(c3ccccc3)C(=O)C2N1Nc1ccc([N+](=O)[O-])cc1 (stereo unspecified) | 0.0188
49 | C=CCNC(=O)[C@@H]1[C@H]2C(=O)O[C@H](c3ccccc3)[C@H](c3ccccc3)N2[C@H](c2ccc(OCCO)cc2)[C@@]12C(=O)Nc1ccc(C#CC3(O)CCCCCC3)cc12 | 0.315
50 | CN1C(=O)C2C(C1=O)C1C=C(c3ccc(CO)cc3)C2C(C2CC2)N1C (stereo unspecified) | 0.918
51 | COC(=O)[C@@]1(Cc2ccc(F)cc2)[C@H]2c3cc(C(=O)N4CCCC4)n(Cc4ccccn4)c3C[C@H]2CN1C(=O)c1ccccc1 | 0.29
52 | NC(=O)N1C(=O)C2C(C1=O)C1C=C(CCCO)C2C(c2ccc(CN3CCCC3)cc2)N1Cc1cc2c(cc1Br)OCO2 (stereo unspecified) | 0.0032
53 | CCCCN1CC=CC23O[C@@H]4/C=C\CCCOC(=O)C4[C@H]2C(=O)N(C(CO)C(C)C)[C@@H]3C1=O (stereo partly specified) | -1.4
54 | O=C1O[C@H](c2ccccc2)[C@H](c2ccccc2)N2[C@H]1[C@@H](C(=O)N1CCN(c3ncccn3)CC1)[C@]1(C(=O)Nc3ccc(C#CCCO)cc31)[C@H]2c1ccc(O)cc1 | 0.438
55 | O=C1NC(=O)C2C1C=CC(C(O)c1ccc([N+](=O)[O-])cc1)N2Nc1ccccn1 (stereo unspecified) | 0.622
56 | O=C1C2C=CC(C(O)c3ccc([N+](=O)[O-])cc3)N(Nc3ccccc3F)C2C(=O)N1c1ccccc1 (stereo unspecified) | 0.15
